Consider eleven compounds from PubChem BioAssay.

SMILES strings stand for the structures. “And” between values parts separate entries of the source, which are not always exact repeats. Equal values may be shown once. The source made the active and inactive calls.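 The calls were made as follows, unless noted: active = compounds whose cell count with miR-34 switched on is under 0.7 times the count with it off; inactive = the rest.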

Experiment [1] concerns Aerobactin synthetase IucA (Klebsiella pneumoniae). The experiment in a line: IucA aerobactin synthetase inhibitors, biochemical, Tocris library, absorbance (AID 1345561; call rule not given here;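 also: 100% = enzyme without compound and 0% = no enzyme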). To be noted: purified IucA enzyme assay, absorbance (OD) read-out; stronger effect = lower value;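 tested at 8 µM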.
Experiment [2] is described as follows: sensitizers of A549 cells to miR-34 induction, primary screen, imaging, A549 dox-inducible miR-34, nuclei and caspase counts (AID 1347080). The note with it: A549 miR-34 inducible, Hoechst nuclei count, 48 h.
A short description of experiment [3]: viability rescue of complex I mutant cybrids, primary screen, cell-based, galactose medium, ATP luminescence (AID 1645843;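 active = z-score of at least 1.8 in each of two replicates, scored against plate mean and spread of sample wells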;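 also: positive z means more ATP and so rescue of galactose-driven cybrid death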). The note with it: complex I mutant cybrid cells, 72 h, stronger effect = higher value.
Experiment [4] is described as follows: liver-stage malaria parasite growth inhibition, primary screen, cell-based, HepG2, luciferase luminescence, HepG2 viability (AID 624349; in the data active = parasite load remaining mostly below about 12%, no sharp cut-off; inactive = mostly above about 10%;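 also: 100% = mean of DMSO negative control wells on the same plate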). The note with it: P. berghei liver stage in HepG2, luciferase luminescence, concentration not given here; parasite load remaining: stronger effect = lower value; viability: measured here: HepG2 viability without parasites.
Setting [5] is: stronger effect = lower value, cell number ratio, induced over uninduced.
Setting [6] is: measured here: relative caspase fold change +Dox/-Dox.
The mark [7] stands for this setting: measured here: total cells with miR-34 induction, stronger effect = lower value.
Setting [8] is: measured here: total cells without miR-34 induction.

For `Cc1c(C(=O)NC2CCCCC2)sc2nc3ccc(N)cc3n12`, in experiment [1], the remaining activity is 120% (inactive). Also, the fold change was 0.889 (inactive) in experiment [2] (setting [5]) and 1.46 in experiment [2] (setting [6]). Moreover, the cell count was 5970 in experiment [2] (setting [7]) and 6720 in experiment [2] (setting [8]). In addition, the z-score in experiment [3] was -0.625 (inactive).

On to `N#C/C(=C\c1ccc(O)c(O)c1)C(=O)Nc1ccccc1`, for which, in experiment [1], the remaining activity was 117% (inactive). The fold change in experiment [2] (setting [5]) was 1.02 (inactive) and 0.911 (inactive); in experiment [2] (setting [6]), 0.933 and 1.77. The cell count in experiment [2] (setting [7]) was 7050 and 7400; in experiment [2] (setting [8]), 6920 and 8120. For the same compound, the z-score in experiment [3] is -1.14 (inactive) and -0.745 (inactive).

Take `OC[C@H]1O[C@@H](n2cnc3c(N[C@H]4CCC[C@@H]4O)ncnc32)[C@H](O)[C@@H]1O`: the remaining activity in experiment [1] was 116% (inactive). Besides, the results for the fold change in experiment [2] (setting [5]) and in experiment [2] (setting [6]) were 0.959 (inactive) and 0.92, respectively. The cell count in experiment [2] (setting [7]) amounted to 8820; in experiment [2] (setting [8]), 9190. For the same compound, the z-score in experiment [3] was 0.09 (inactive).

In the case of `c1ccc(-c2n[nH]c3c2oc2ccccc23)cc1`, the parasite load remaining in experiment [4] was 24.1% (inactive). Also, the viability in experiment [4] was determined as 103%. In addition, the remaining activity in experiment [1] is 98.7% (inactive). Moreover, the fold change in experiment [2] (setting [5]) is 0.891 (inactive); in experiment [2] (setting [6]), 1.09. The cell count in experiment [2] (setting [7]) came out at 6520; in experiment [2] (setting [8]), 7320. Moreover, the z-score in experiment [3] was 0.045 (inactive).

Regarding `COc1cc2ncnc(Nc3ccc(Oc4ccccc4)cc3)c2cc1OC`, the parasite load remaining in experiment [4] was 30.7% (inactive). Moreover, the viability in experiment [4] amounted to 67.6%. The remaining activity in experiment [1] was 104% (inactive). The fold change was 0.963 (inactive) in experiment [2] (setting [5]) and 1.11 in experiment [2] (setting [6]). Further, the results for the cell count in experiment [2] (setting [7]) and in experiment [2] (setting [8]) were 8700 and 9040, respectively. In experiment [3], the z-score is 0.48 (inactive).

Turning to `COC(=O)C1=C(C)NC(C)=C(C(=O)OCCSc2ccccc2)C1C` (stereo not given), the remaining activity in experiment [1] was 91.1% (inactive). Besides, the fold change in experiment [2] (setting [5]) was 0.923 (inactive) and 0.85 (inactive); in experiment [2] (setting [6]), 0.923 and 0.966. The cell count in experiment [2] (setting [7]) is 2710 and 6700; in experiment [2] (setting [8]) it was 2930 and 7880. Also, in experiment [3], the z-score is -0.87 (inactive).

As to `Cc1cc(Cn2cnc3c2C[C@@H](C(=O)O)N(C(=O)C(c2ccccc2)c2ccccc2)C3)ccc1N(C)C`, the remaining activity in experiment [1] is 122% (inactive). Moreover, the fold change in experiment [2] (setting [5]) was 0.877 (inactive); in experiment [2] (setting [6]), 0.611. The results for the cell count in experiment [2] (setting [7]) and in experiment [2] (setting [8]) were 8880 and 10100, respectively. In addition, in experiment [3], the z-score was 0.245 (inactive).

Consider `Cc1c(CC(C)(C)C(=O)O)n(Cc2ccc(Cl)cc2)c2ccc(F)cc12`, for which the remaining activity in experiment [1] was 112% (inactive). For the same compound, the fold change is 0.952 (inactive) in experiment [2] (setting [5]) and 0.72 in experiment [2] (setting [6]). The cell count in experiment [2] (setting [7]) was found to be 8220; in experiment [2] (setting [8]) it was 8630. Also, the z-score in experiment [3] is 0.1 (inactive).

Turning to `COC(=O)/C=C/c1cc(O)ccc1O`, in experiment [1], the remaining activity is 98.4% (inactive). Further, the fold change in experiment [2] (setting [5]) is 0.869 (inactive); in experiment [2] (setting [6]) it was 0.871. The figures for the cell count in experiment [2] (setting [7]) and in experiment [2] (setting [8]) were 8110 and 9340, respectively. Further, in experiment [3], the z-score is -1.21 (inactive).

With `CC(=O)N1CCN(C)CC1`, in experiment [1], the remaining activity was 118% (inactive). In addition, the fold change was 0.971 (inactive) in experiment [2] (setting [5]) and 0.837 in experiment [2] (setting [6]). The cell count turned out to be 8470 in experiment [2] (setting [7]) and 8720 in experiment [2] (setting [8]). In experiment [3], the z-score is 0.29 (inactive).

For the compound `O=C(Nc1ccccc1)N[C@H]1C[C@H](C(=O)O)Nc2cc(Cl)cc(Cl)c21`, the remaining activity in experiment [1] is 104% (inactive). For the same compound, the fold change in experiment [2] (setting [5]) is 0.916 (inactive); in experiment [2] (setting [6]), 0.915. The cell count turned out to be 8670 in experiment [2] (setting [7]) and 9460 in experiment [2] (setting [8]). Besides, in experiment [3], the z-score was 0.995 (inactive).
